# PrP 5UTR inh = inhibition of PrP 5' UTR reporter expression; cell-based PrP 5' UTR mRNA reporter, plate reader; inhibition, % (test concentration not listed); actives 0.35% (n = 340,000); AID 488862, 2010; in the data active = inhibition above about 52%; note: 0 = median of the neutral control wells
# Yp Topo-I inh = Yersinia pestis topoisomerase I inhibitors, primary screen, biochemical, cleavage product accumulation, plate reader, single point; Y. pestis Topo-I cleavage product accumulation; activity, % at 10 µM; actives 0.064% (n = 360,000); AID 504884, 2011; in the data active = activity above about 50%, passing the limit was not always enough
# PrPC TRFRET = inhibitors of human cell surface prion protein PrPC, primary screen, cell-based, TR-FRET | actives 0.43% (n = 370,000) | TR-FRET read-out | inhibition, % at 13.8 µM; in the data active = inhibition above about 24%; note: 0% = median of the test wells and 100% = reference compound wells
# PfHsp40 rescue = rescue of yeast from PfHsp40 toxicity, primary screen, S. cerevisiae, ATP luminescence; actives 0.68% (n = 340,000); S. cerevisiae expressing PfHsp40, growth rescue; growth rescue, % at 12.5 µM; in the data active = growth rescue above about 28%, passing the limit was not always enough;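 note: yeast W303a lacking pdr1 and pdr3 grown in galactose medium; growth measured after three days at 30 °C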
# CCHF vOTU inh-1 = CCHFV vOTU protease inhibitors, primary screen, biochemical, Pep-AMC substrate, fluorescence | Crimean-Congo hemorrhagic fever virus L polyprotein viral ovarian tumor (vOTU) protease … | inhibition, % at 11.5 µM | actives 0.55% (n = 370,000); note: 0% = vehicle wells with enzyme and 100% = no enzyme wells
# BJeLR lethal = MLPCN primary cell-based screen for lethality selective to Ras in HRASV12 cells | BJeLR (HRASV12) viability, CellTiter-Glo ATP luminescence, 48 h | inhibition, % (test concentration not listed) | actives 0.17% (n = 300,000); in the data active = inhibition above about 50%
# CCHF vOTU inh-2 = CCHFV vOTU protease inhibitors, confirmation, biochemical, Pep-AMC substrate, fluorescence; shares compounds with CCHF vOTU inh-1; Recombinant CCHFV vOTU; inhibition, % at 11.5 µM; actives 17% (n = 1,900); AID 686976, 2013
# Active calls of the source: *; . = no result given. In the library only some 2% were active in any assay of this set; here they are far more common. Cut-off read from the data, not from the text of the source, unless noted: active = inhibition above about 30%; inactive = the rest.
SMILES,PrP 5UTR inh,Yp Topo-I inh,PrPC TRFRET,PfHsp40 rescue,CCHF vOTU inh-1,BJeLR lethal,CCHF vOTU inh-2
Cc1ccc([C@H]2C(C(=O)O)=CC[C@@H](c3ccc(C)cc3)N2S(=O)(=O)c2ccccc2C)cc1,-15,33,4,17,35*,.,-6
O=c1oc2ccccc2c(O)c1C(c1ccc([N+](=O)[O-])cc1)c1c(O)c2ccccc2oc1=O,4,-7,1,14,22,2,.
COc1ccc(-c2sc3cc(OC)c(OC)cc3c2-c2ccc(O)cc2)cc1,-1,-3,-4,-1,33*,.,-1
O=C(NCc1cccc(C(F)(F)F)c1)c1ccc(=O)[nH]c1,-17,2,-4,0,14,-3,.
CCCCCCCCNS(=O)(=O)CCNCc1ccc(OC)cc1,-8,44,0,0,32*,.,6
CCCN1CCCCC(NC(C)=O)C1=O (stereo not given),.,.,-3,.,6,.,.
O=C1NC(=O)C2(CCCc3ccc(N(CCO)CCO)cc32)N1 (stereo not given),.,.,-13,.,-1,.,.
COCC(=O)OC1CCn2c1nc1c2C(=O)C(C)=C(NC(C)=O)C1=O (stereo not given),-26,4,-41,-1,100*,.,100*
Oc1c(N=Nc2nn[nH]n2)ccc2ccccc12,.,.,-38,.,98*,.,84*
COc1ccc2c(c1)CC/C(=C\Nc1ccc3c(c1)OCO3)C2=O,-75,4,-1,1,7,7,.
CSCCC(NC(=O)c1ccccc1Cl)C(=O)NCc1ccncc1 (stereo not given),-14,3,1,-2,7,.,.
COc1ccc(CNC(=O)O[C@H]2CC[C@@]34CCCN3C(=O)CCC[C@H]4[C@H]2C)cc1,.,.,2,.,.,.,.
O=c1c2ccccc2n(Cc2ccccc2)n1[C@@H](Cc1ccccc1)Cn1cc(C2CCCC2)nn1,.,.,1,.,-13,.,.
CCCCCCCCN1C(=O)[C@@H](CC(=O)N2CCCCC2)C[C@@]2(C(=O)OC)C1=C[C@H](C1CCCC1)O[C@@H]2C,.,.,0,.,8,.,.
CC(C)[C@@H]1OC(=O)[C@@H]2CCCN2C(=O)[C@H](C)OC(=O)[C@H](C)[C@@H](C(C)C)NC(=O)[C@@H]2CCCN2C(=O)[C@H]([C@H](C)Cc2ccccc2)NC(=O)[C@@H]2CCCN2C(=O)[C@@H](C(C)C)N(C)C1=O,.,.,-3,.,.,.,.
Cc1cccc(C)c1-n1c(C)cc(/C=N\NC(=O)CC(=O)NC2CCCCC2)c1C,-15,-3,7,3,31*,-13,-4
COc1ccc(N(C)S(=O)(=O)c2cccc(C(=O)Nc3nc(C)c(C(C)=O)s3)c2)cc1,.,-5,1,1,35*,.,0
O=C(COC(=O)C1CCN(c2ccc(C(F)(F)F)cn2)CC1)NCc1ccccc1,-55,16,5,1,35*,.,-2
O=[N+]([O-])c1ccccc1/C=C/C1Nc2cccc3cccc(c23)N1,.,.,-8,.,5,.,.
CCN(CC)S(=O)(=O)c1cccc(C(=O)Nc2nncs2)c1,-1,-10,4,1,-10,3,.
O=C1C=C(O)c2[nH]c(=O)ccc2C1=O,52,-2,-34,-1,95*,.,67*
CN1c2ccccc2C(C)(C)C12C=Nc1c(cc(N3CCOCC3)c3ccccc13)O2 (stereo not given),-16,-8,-16,-2,102*,13,-16
Cc1cc(N2CCN(CC(C)(C)O)C[C@H]2C)ccc1N1CCN(CC(C)(C)O)[C@H](C)C1,.,.,-2,.,7,.,.
NC(=S)NN=Cc1nccc2c(N)cccc12,.,-6,5,.,64*,.,28
Cc1ccc([C@H]2C(C(=O)O)=CC[C@@H](c3ccc(C)cc3)N2S(=O)(=O)c2ccc(C)cc2)cc1,-10,23,-1,0,27,.,.
O=C(NCc1ccc(Cl)cc1)OCCN1C(=O)CCC12CCC(c1ccccc1)CC2 (stereo not given),.,.,0,.,2,.,.
O=C1C(Cl)=C(NCc2cccnc2)C(=O)c2ccccc21,-49,-12,-55,-1,70*,17,62*
